Key:
Test in all cases: log2 ratio of Biotin-Ahx-Ub-VS probe labelling (fragment/DMSO); higher = less target engagement (more negative = stronger competition), active = hit call of the paper (q ≤ 0.05, log2 ratio ≤ -1)
Details in all cases: compound concentration: 200 uM; treatment time: 3 h
USP34 = USP34 (UniProt Q70CQ2)
Method in brief: (§1)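 HEK293T lysate, 495 µg per sample in Tris/CHAPS/IGEPAL buffer with protease inhibitors, was treated in triplicate with fragment at 200 µM or vehicle for 3 h and then with Biotin-Ahx-Ub-VS at 0.5 µM final for 1 h. Labelled DUBs were NeutrAvidin-enriched, digested with LysC and trypsin, and run by diaPASEF LC-MS/MS. Spectronaut label-free quantities were global-median-normalised, and values are average log2 fragment/vehicle ratios by unpaired t-test on proteins with ≥2 unique peptides.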

USP36 = biological target: T1, USP36 (UniProt Q9P275)
T1 sequence (whole entry): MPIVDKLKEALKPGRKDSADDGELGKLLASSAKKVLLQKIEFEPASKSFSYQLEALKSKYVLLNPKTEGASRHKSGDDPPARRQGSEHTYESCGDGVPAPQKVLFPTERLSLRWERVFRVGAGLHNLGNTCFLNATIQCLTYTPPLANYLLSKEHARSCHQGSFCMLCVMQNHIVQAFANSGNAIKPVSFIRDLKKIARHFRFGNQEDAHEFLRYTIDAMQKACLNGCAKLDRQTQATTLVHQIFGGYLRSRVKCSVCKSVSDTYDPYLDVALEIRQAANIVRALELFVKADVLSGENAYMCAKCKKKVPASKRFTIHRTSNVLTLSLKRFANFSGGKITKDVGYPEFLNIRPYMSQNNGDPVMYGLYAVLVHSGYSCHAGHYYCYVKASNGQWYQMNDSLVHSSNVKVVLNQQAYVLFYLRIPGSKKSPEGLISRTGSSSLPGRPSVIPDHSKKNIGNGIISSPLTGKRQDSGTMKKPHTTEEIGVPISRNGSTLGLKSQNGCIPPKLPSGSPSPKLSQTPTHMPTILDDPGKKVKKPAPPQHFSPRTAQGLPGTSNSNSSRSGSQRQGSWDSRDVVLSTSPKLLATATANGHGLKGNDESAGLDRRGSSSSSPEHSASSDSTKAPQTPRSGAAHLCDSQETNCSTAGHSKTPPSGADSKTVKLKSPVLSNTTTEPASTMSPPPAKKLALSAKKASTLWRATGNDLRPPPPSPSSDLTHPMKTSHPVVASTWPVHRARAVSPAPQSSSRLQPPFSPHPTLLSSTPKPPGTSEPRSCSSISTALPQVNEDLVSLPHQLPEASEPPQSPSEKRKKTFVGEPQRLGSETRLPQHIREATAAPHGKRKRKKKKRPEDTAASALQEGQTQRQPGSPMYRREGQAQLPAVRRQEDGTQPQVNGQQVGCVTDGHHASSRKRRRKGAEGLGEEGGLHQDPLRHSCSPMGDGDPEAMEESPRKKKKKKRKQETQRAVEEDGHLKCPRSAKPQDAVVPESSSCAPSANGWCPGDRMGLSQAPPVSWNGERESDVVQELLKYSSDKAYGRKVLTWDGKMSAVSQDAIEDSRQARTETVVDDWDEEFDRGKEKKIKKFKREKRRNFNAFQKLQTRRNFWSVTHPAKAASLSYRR
Method in brief: as §1

USP38 = biological target: T2, USP38 (UniProt Q8NB14)
T2 sequence (whole entry): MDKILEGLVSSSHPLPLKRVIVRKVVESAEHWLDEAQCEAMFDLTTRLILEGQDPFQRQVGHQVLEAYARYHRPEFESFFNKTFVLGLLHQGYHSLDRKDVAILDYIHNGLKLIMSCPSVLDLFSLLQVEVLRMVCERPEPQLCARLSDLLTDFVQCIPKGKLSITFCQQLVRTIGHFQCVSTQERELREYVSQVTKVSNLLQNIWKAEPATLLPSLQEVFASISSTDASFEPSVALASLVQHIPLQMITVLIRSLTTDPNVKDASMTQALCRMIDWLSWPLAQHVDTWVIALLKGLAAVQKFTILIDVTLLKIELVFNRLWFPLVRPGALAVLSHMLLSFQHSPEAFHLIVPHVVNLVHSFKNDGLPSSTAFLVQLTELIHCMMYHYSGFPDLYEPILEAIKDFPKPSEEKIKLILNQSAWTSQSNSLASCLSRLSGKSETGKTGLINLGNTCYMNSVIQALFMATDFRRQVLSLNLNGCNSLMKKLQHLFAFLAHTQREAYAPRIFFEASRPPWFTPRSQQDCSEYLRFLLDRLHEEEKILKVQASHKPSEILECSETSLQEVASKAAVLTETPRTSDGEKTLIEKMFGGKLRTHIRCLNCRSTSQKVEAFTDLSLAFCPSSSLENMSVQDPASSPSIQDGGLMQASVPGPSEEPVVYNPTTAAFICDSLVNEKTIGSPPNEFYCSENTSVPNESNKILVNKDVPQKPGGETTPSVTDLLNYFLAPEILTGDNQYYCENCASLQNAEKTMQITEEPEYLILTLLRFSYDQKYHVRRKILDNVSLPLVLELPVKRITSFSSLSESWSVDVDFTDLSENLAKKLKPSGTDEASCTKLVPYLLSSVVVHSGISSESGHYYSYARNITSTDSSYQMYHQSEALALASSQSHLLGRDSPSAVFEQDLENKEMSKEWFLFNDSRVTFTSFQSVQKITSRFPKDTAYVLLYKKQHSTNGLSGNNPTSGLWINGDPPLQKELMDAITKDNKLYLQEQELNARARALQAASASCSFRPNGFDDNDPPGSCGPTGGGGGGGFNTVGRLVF
Method in brief: as §1

USP39 = biological target: T3, USP39 (UniProt Q53GS9)
T3 sequence (whole entry): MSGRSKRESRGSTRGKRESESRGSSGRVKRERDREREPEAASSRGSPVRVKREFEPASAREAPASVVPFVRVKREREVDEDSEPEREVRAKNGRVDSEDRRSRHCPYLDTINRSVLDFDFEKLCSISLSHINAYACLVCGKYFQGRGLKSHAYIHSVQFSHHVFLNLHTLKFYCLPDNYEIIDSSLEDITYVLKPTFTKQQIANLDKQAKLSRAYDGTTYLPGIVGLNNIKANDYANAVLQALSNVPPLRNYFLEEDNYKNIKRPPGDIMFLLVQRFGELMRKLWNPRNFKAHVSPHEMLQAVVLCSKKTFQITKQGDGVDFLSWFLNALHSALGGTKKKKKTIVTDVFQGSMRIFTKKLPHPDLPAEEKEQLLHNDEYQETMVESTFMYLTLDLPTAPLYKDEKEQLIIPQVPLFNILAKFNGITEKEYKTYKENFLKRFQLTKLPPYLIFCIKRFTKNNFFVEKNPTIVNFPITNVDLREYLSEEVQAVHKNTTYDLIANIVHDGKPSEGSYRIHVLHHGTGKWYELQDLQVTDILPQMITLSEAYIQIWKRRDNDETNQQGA
Method in brief: as §1

USP4 = biological target: T4, USP4 (UniProt Q13107)
T4 sequence (whole entry): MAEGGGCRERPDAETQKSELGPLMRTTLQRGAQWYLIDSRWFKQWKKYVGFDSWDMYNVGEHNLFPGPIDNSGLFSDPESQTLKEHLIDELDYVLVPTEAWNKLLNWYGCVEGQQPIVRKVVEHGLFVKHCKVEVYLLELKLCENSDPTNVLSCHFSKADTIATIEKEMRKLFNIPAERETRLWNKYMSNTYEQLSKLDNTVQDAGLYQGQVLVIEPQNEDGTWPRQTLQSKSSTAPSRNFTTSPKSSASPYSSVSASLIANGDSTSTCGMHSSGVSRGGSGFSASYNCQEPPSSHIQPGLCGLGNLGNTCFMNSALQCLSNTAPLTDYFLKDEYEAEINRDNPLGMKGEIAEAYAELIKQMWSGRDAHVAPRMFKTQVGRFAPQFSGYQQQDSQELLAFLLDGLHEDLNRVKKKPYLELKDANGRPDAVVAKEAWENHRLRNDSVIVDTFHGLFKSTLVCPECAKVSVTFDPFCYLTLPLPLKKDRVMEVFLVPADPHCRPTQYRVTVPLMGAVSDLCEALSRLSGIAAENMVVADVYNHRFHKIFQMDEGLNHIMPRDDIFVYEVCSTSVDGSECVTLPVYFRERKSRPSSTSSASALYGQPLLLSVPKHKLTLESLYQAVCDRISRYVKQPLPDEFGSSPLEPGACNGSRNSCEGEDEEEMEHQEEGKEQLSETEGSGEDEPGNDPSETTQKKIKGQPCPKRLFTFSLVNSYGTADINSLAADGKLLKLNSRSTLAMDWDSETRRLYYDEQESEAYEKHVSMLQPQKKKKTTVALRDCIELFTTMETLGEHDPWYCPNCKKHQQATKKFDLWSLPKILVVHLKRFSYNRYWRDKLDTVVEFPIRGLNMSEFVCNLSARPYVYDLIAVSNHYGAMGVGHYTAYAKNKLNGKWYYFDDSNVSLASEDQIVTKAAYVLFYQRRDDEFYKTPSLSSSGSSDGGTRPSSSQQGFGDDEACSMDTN
Method in brief: as §1

Measured: log2 ratio of Biotin-Ahx-Ub-VS probe labelling

USP34, sequence (Q70CQ2 whole entry, the tested form may be a part): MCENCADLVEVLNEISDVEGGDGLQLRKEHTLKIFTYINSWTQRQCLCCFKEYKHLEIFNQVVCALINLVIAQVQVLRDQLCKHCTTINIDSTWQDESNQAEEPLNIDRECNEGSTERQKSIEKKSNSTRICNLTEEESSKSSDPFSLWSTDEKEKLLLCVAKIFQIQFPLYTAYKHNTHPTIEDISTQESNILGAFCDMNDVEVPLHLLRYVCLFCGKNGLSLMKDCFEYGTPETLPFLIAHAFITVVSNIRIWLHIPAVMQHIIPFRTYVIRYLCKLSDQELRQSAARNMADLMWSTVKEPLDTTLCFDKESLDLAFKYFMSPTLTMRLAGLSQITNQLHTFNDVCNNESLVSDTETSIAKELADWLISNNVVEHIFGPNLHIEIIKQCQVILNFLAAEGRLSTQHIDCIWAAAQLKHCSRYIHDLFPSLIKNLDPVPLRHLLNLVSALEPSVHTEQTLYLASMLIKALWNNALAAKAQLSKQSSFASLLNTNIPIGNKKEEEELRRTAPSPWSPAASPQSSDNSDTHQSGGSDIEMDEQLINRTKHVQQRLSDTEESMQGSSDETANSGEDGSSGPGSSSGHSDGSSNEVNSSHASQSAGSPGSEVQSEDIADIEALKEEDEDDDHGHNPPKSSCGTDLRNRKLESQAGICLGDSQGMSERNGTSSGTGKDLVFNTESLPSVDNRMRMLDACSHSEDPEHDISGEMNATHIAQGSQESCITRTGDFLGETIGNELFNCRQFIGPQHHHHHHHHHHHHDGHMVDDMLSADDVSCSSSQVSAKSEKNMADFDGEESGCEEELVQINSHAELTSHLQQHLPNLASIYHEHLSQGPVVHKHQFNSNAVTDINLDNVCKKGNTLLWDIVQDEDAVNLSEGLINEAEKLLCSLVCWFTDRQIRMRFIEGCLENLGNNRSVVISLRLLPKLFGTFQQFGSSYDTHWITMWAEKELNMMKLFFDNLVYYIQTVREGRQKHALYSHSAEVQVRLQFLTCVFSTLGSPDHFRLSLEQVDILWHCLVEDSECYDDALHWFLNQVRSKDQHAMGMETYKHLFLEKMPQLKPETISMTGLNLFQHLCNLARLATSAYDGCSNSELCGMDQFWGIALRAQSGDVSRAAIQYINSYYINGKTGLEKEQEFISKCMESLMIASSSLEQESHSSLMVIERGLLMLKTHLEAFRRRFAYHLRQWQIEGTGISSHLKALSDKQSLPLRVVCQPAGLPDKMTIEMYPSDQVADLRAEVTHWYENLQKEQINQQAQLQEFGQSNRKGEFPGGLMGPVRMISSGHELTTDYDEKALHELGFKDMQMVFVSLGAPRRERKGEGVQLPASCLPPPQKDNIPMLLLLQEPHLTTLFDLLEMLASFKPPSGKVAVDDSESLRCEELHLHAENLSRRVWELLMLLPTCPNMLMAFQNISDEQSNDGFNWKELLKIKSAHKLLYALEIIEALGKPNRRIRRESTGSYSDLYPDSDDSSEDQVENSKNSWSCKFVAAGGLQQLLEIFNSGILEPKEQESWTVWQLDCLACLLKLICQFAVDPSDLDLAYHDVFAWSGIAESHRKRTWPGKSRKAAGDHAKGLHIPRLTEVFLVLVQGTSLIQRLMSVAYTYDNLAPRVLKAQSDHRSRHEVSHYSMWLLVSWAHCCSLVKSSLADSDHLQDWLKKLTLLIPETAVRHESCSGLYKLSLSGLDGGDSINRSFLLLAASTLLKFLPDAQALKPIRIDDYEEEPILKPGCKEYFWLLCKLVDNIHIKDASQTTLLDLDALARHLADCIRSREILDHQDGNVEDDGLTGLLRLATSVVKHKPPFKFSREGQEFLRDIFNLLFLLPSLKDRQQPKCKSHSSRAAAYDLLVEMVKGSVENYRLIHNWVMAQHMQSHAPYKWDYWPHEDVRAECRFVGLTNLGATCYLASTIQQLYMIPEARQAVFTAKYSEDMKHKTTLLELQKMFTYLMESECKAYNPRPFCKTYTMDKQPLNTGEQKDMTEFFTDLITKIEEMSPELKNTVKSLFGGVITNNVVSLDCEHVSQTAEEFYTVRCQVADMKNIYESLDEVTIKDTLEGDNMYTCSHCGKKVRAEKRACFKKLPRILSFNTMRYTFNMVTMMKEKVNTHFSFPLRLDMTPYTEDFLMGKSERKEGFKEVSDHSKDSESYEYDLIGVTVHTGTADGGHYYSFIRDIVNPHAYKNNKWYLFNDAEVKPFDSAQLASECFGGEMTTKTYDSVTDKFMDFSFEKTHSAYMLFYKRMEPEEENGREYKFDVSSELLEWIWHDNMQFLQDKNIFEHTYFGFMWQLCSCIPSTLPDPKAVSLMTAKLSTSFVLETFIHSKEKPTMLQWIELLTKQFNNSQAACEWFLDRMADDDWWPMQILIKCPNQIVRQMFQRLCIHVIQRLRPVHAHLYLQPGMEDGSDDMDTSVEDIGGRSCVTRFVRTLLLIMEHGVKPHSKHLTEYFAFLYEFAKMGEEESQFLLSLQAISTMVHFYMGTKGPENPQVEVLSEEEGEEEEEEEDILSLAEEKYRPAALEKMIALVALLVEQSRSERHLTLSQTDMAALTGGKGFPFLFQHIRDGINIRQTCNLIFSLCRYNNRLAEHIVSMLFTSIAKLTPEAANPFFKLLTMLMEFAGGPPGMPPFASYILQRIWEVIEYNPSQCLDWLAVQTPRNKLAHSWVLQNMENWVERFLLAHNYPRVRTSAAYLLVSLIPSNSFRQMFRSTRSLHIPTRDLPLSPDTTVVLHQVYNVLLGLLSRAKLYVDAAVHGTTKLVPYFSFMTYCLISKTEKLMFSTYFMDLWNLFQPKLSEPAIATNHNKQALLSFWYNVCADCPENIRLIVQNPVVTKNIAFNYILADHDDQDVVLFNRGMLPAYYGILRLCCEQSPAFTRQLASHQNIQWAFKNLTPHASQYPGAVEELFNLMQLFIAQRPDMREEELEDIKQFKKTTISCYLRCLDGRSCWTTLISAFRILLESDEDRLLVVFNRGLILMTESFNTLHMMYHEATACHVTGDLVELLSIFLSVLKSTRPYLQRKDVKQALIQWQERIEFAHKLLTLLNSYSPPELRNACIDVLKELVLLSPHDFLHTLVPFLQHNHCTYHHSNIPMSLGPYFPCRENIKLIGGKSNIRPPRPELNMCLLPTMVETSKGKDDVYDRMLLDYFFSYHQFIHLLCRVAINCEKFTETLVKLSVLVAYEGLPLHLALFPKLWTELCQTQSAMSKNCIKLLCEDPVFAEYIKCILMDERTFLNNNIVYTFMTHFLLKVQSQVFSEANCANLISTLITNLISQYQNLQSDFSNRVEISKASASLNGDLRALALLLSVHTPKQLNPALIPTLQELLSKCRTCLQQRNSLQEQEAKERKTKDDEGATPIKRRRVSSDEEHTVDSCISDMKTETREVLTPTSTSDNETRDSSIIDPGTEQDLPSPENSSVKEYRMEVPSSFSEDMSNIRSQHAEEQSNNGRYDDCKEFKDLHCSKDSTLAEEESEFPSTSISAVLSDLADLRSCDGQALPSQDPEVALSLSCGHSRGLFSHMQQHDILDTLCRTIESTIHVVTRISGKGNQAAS

CCN1C(=O)C2CN(C(=O)CCl)CCN2C1=O (stereo not given)
inactive: USP34 0.053 | USP36 -0.271 | USP38 -0.0595 | USP39 -0.0577 | USP4 0.0781
